In PubChem BioAssay (EPA / NIEHS):
Active and inactive are the calls of the source. Rule for the calls: active = hit-call score of the fitted dose curve at least 0.9, where 1 is the maximum; inactive = score below 0.9.

Read-out: 3-Hydroxy-3-Methylglutaryl-CoA Synthase 2 (HMGCS2), HMGCS2 (gene 3158)
Test: LTEA_HepaRG_HMGCS2: Life Technologies and Expression Analysis (LTEA) Assay for 3-Hydroxy-3-Methylglutaryl-CoA Synthase 2 (HMGCS2) using HepaRG (AID 2283504)
Conditions: mRNA level, 48 h; actives raise or lower the signal
Method in brief: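 Readout is HMGCS2 transcript by qRT-PCR, housekeeping-normalised (ACTB/GAPDH/POLR2A) and fitted bidirectionally against 0.5% DMSO. Differentiated HepaRG cells received chemicals 48 h, duplicate wells, eight half-log concentrations topping at 100 uM.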

Row | Structure (SMILES) | outcome | AC50
1 | O=C(O)c1[nH]n(-c2ccc(S(=O)(=O)O)cc2)c(=O)c1N=Nc1ccc(S(=O)(=O)O)cc1 | inactive | –
2 | CCCCCCCCCCCCCCOS(=O)(=O)O | inactive | –
3 | CC(=O)O | inactive | –
4 | CC(C)COC(=O)CCCCC(=O)OCC(C)C | inactive | –
5 | CC(C)(C)c1ccccc1 | inactive | –
6 | CC(C)NCC(O)c1ccc(O)c(O)c1 (stereo not given) | – | 0.173 µM (active)
7 | CCCCCCCCCC[N+](C)(C)[O-] | inactive | –
8 | c1ccc2occc2c1 | inactive | –
9 | CC(=O)OCC(COC(C)=O)OC(C)=O | inactive | –
10 | Oc1ccc(O)cc1 | inactive | –
11 | O=C(O)CC(O)(CC(=O)O)C(=O)O | inactive | –
12 | COc1ccc(C(=O)Nc2nc3ccccc3c(NCc3ccccc3)c2C#N)cc1 | inactive | –
13 | NC=O | inactive | –
14 | CC(COCC(C)OC(=O)c1ccccc1)OC(=O)c1ccccc1 (stereo not given) | inactive | –
15 | Cc1cn([C@H]2C=C[C@@H](CO)O2)c(=O)[nH]c1=O | inactive | –
16 | CCN(CC)CCOc1ccc(C(=C(Cl)c2ccccc2)c2ccccc2)cc1 | – | 29.2 µM (active)
17 | NCCOCCOCCN | inactive | –
18 | C/C=C/c1ccc(OC)cc1 | inactive | –
19 | COC(=O)[C@H]1[C@H]2C[C@@H]3c4[nH]c5cc(OC)ccc5c4CCN3C[C@H]2C[C@@H](OC(=O)c2cc(OC)c(OC)c(OC)c2)[C@@H]1OC | – | 57.8 µM (active)
20 | N[C@@H](Cc1c[nH]c2ccccc12)C(=O)O | inactive | –
21 | CSc1ccc(Oc2ccc(S(N)(=O)=O)cc2CN(C)C)cc1C | – | 63.9 µM (active)
22 | OCC(O)CO | inactive | –
23 | CCc1nc(N)nc(N)c1-c1ccc(Cl)cc1 | – | 68.8 µM (active)
24 | CC(=O)[C@@]1(O)CC[C@H]2[C@@H]3CCC4=CC(=O)CC[C@]4(C)[C@H]3CC[C@@]21C | inactive | –
25 | O=C(Oc1ccccc1)c1cccc(C(=O)Oc2ccccc2)c1 | inactive | –
26 | CC(=O)CC(c1ccccc1)c1c(O)c2ccccc2oc1=O (stereo not given) | inactive | –
27 | C#CC(O)C(CC)CCCC (stereo not given) | inactive | –
28 | COc1ccc(OC(F)(F)F)cc1CN[C@H]1CCCN[C@H]1c1ccccc1 | – | 78.8 µM (active)
29 | CCCCC(CC)COP(=O)(OCC(CC)CCCC)OCC(CC)CCCC (stereo not given) | inactive | –
30 | CCC(C)N(C)C(=O)c1cc2ccccc2c(-c2ccccc2Cl)n1 (stereo not given) | inactive | –
